The record followed here is PubChem BioAssay (EPA / NIEHS).

One may read the AC50 as the midpoint of the concentration-response curve, whichever way the signal moves.

Calls of active or inactive are those of the source. Rule for the calls: active = hit-call score of the fitted dose curve at least 0.9, where 1 is the maximum; inactive = score below 0.9.

Common to all, as to details: mRNA level, 48 h; actives raise or lower the signal
Read-out in assay [1]: ATP-citrate lyase (ACLY), ACLY (gene 47)
The experiment in a line: LTEA_HepaRG_ACLY: Life Technologies and Expression Analysis (LTEA) Assay for ATP-citrate lyase (ACLY) using HepaRG (AID 2283466). The gist of the method: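 Differentiated human HepaRG cells in serum-free induction medium exposed 48 h, in duplicate, to eight half-log concentrations from 100 uM top in 0.5% DMSO; ACLY mRNA measured by qRT-PCR, normalized to ACTB, GAPDH, POLR2A, fitted bidirectionally versus DMSO.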

Read-out in assay [2]: Peroxisomal acyl-coenzyme A oxidase 1 (ACOX1) gene, ACOX1 (gene 51)
The experiment in a line: LTEA_HepaRG_ACOX1: Life Technologies and Expression Analysis (LTEA) Assay for Peroxisomal acyl-coenzyme A oxidase 1 (ACOX1) gene using HepaRG (AID 2283467). The gist of the method:
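Differentiated human HepaRG cells were exposed in duplicate for 48 h in serum-free induction medium to eight half-log concentrations up to 100 uM in 0.5% DMSO. ACOX1 mRNA was then quantified by TaqMan qRT-PCR, normalized to ACTB, GAPDH and POLR2A.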

Read-out in assay [3]: Alkaline Phosphatase, Placental (ALPP) gene, ALPP (gene 250)
In words: LTEA_HepaRG_ALPP: Life Technologies and Expression Analysis (LTEA) Assay for Alkaline Phosphatase, Placental (ALPP) gene using HepaRG (AID 2283468). A digest of the protocol:
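Expression of ALPP was quantified by qRT-PCR against three housekeeping genes in human HepaRG cultures treated for 48 h with an eight-point concentration series up to 100 uM. Activity in either direction was fitted relative to 0.5% DMSO.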

Read-out in assay [4]: Bcl-2 (BAD) gene, BAD (gene 572)
In words: LTEA_HepaRG_BAD: Life Technologies and Expression Analysis (LTEA) Assay for Bcl-2 (BAD) gene using HepaRG (AID 2283469). The gist of the method: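 Differentiated human HepaRG cells in serum-free induction medium were exposed in duplicate for 48 h to eight concentrations (top 100 uM, half-log steps, 0.5% DMSO). BAD mRNA was quantified by qRT-PCR normalised to ACTB, GAPDH and POLR2A, with bidirectional fitting versus DMSO.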

Read-out in assay [5]: Bcl-2 (BAX) gene, BAX (gene 581)
The experiment in a line: LTEA_HepaRG_BAX: Life Technologies and Expression Analysis (LTEA) Assay for Bcl-2 (BAX) gene using HepaRG (AID 2283470). A digest of the protocol: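 Differentiated human HepaRG cells, plated 48 h then switched to serum-free induction medium, were exposed 48 h to 8 half-log concentrations up to 100 uM in 0.5% DMSO; BAX mRNA measured by qRT-PCR, normalized to ACTB, GAPDH, POLR2A.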

Read-out in assay [6]: adenosine kinase (ADK) gene, ADK (gene 132)
The experiment in a line: LTEA_HepaRG_ADK: Life Technologies and Expression Analysis (LTEA) Assay for adenosine kinase (ADK) gene using HepaRG (AID 2283471). The gist of the method:
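HepaRG (human liver), 48 h chemical exposure, 8-pt half-log series, top 100 uM, 0.5% DMSO vehicle. Readout: ADK mRNA by qRT-PCR vs housekeeping genes; bidirectional curve fit relative to DMSO baseline.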

Read-out in assay [7]: Alpha-fetoprotein (AFP) gene, AFP (gene 174)
The experiment in a line: LTEA_HepaRG_AFP: Life Technologies and Expression Analysis (LTEA) Assay for Alpha-fetoprotein (AFP) gene using HepaRG (AID 2283472). A digest of the protocol:
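Human HepaRG cells plated 48 h, then switched to serum-free induction medium and exposed in duplicate for 48 h to 8-point half-log series from 100 uM in 0.5% DMSO. AFP mRNA by qRT-PCR, normalized to ACTB, GAPDH, POLR2A; bidirectional fit versus DMSO.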

Read-out in the next assay: BCL2L11 (gene 10018)
In words: LTEA_HepaRG_BCL2L11: Life Technologies and Expression Analysis (LTEA) Assay for Bcl-2 (BCL2L11) gene using HepaRG (AID 2283473). A digest of the protocol:
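Cells were plated, cultured 48 h, switched to serum-free induction medium, then dosed in duplicate for 48 h at eight half-log concentrations up to 100 uM. Lysates underwent RNA isolation and TaqMan qRT-PCR; gain or loss versus DMSO was fitted.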

Read-out in assay [8]: Apolipoprotein A-V (APOA5) gene, APOA5 (gene 116519)
The experiment in a line: LTEA_HepaRG_APOA5: Life Technologies and Expression Analysis (LTEA) Assay for Apolipoprotein A-V (APOA5) gene using HepaRG (AID 2283474). A digest of the protocol:
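Human liver HepaRG cells are treated 48 h with test chemicals (100 uM top, half-log dilutions, 0.5% DMSO). APOA5 mRNA induction or loss is measured by qRT-PCR relative to vehicle.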

Read-out in assay [9]: Apoptosis regulator Bcl-2 (Homo sapiens) (UniProt P10415)
In words: LTEA_HepaRG_BCL2: Life Technologies and Expression Analysis (LTEA) Assay for Bcl-2 gene using HepaRG (AID 2283475). The gist of the method:
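Differentiated HepaRG cells in serum-free induction medium were exposed for 48 h to eight half-log concentrations up to 100 uM in 0.5% DMSO, in duplicate. BCL2 mRNA was quantified by TaqMan qRT-PCR normalised to ACTB, GAPDH and POLR2A, with bidirectional fitting versus DMSO.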

Read-out in assay [10]: Bcl-2 (BID) gene, BID (gene 637)
In words: LTEA_HepaRG_BID: Life Technologies and Expression Analysis (LTEA) Assay for Bcl-2 (BID) gene using HepaRG (AID 2283476). A digest of the protocol:
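Differentiated HepaRG cells in serum-free induction medium were exposed in duplicate for 48 h to eight half-log concentrations up to 100 uM in 0.5% DMSO. BID mRNA was quantified by qRT-PCR, normalized to ACTB, GAPDH and POLR2A.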

Read-out in another assay: Caspase-3 (Homo sapiens) (UniProt P42574)
The experiment in a line: LTEA_HepaRG_CASP3: Life Technologies and Expression Analysis (LTEA) Assay for cysteine-aspartic acid protease (CASP3) using HepaRG (AID 2283477). A digest of the protocol: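 In HepaRG liver cells dosed for 48 h at up to 100 uM (eight-point, duplicate), CASP3 expression changes are scored by qRT-PCR. Activity is fitted in both directions with 0.5% DMSO as baseline.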

Read-out in assay [11]: Cytochrome P450 (CYP24A1), CYP24A1 (gene 1591)
The experiment in a line: LTEA_HepaRG_CYP24A1: Life Technologies and Expression Analysis (LTEA) Assay for Cytochrome P450 (CYP24A1) using HepaRG (AID 2283478). The gist of the method:
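Human liver HepaRG cultures receive each chemical for 48 h across an eight-point half-log series topping at 100 uM in 0.5% DMSO. Induction or suppression of CYP24A1 mRNA is scored relative to vehicle after housekeeping-gene normalization.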

Read-out in assay [12]: Cytochrome P450 (CYP1A2), CYP1A2 (gene 1544)
The experiment in a line: LTEA_HepaRG_CYP1A2: Life Technologies and Expression Analysis (LTEA) Assay for Cytochrome P450 (CYP1A2) using HepaRG (AID 2283479). The gist of the method: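 Assesses CYP1A2 mRNA in human HepaRG liver cells after 48 h chemical exposure at up to 100 uM. Values come from qRT-PCR with bidirectional curve fitting relative to DMSO.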

Read-out in assay [13]: cysteine-aspartic acid protease (CASP8), CASP8 (gene 841)
In words: LTEA_HepaRG_CASP8: Life Technologies and Expression Analysis (LTEA) Assay for cysteine-aspartic acid protease (CASP8) using HepaRG (AID 2283480). The gist of the method: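 Differentiated human HepaRG cells, plated 48 h then switched to serum-free induction medium, were exposed in duplicate for 48 h to 8 half-log concentrations up to 100 uM in 0.5% DMSO. CASP8 mRNA was quantified by qRT-PCR, normalized to ACTB/GAPDH/POLR2A.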

Read-out in assay [14]: Cytochrome P450 (CYP2B6), CYP2B6 (gene 1555)
The experiment in a line: LTEA_HepaRG_CYP2B6: Life Technologies and Expression Analysis (LTEA) Assay for Cytochrome P450 (CYP2B6) using HepaRG (AID 2283481). A digest of the protocol: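 Using 48 h treatment of HepaRG cells in serum-free induction medium, concentrations spanned half-log steps from 100 uM in 0.5% DMSO vehicle. CYP2B6 mRNA induction or loss is scored by qRT-PCR against DMSO.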

Read-out in assay [15]: Cytochrome P450 2C19 (Homo sapiens) (UniProt P33261)
In words: LTEA_HepaRG_CYP2C19: Life Technologies and Expression Analysis (LTEA) Assay for CYP2C19 using HepaRG (AID 2283482). The gist of the method:
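Human HepaRG liver cells received test chemicals for 48 h (highest 100 uM, half-log dilutions in 0.5% DMSO). CYP2C19 mRNA induction or loss is read by multiplexed qRT-PCR and fitted in both directions versus vehicle.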

Read-out in a further assay: CYP2C8 (gene 1558)
The experiment in a line: LTEA_HepaRG_CYP2C8: Life Technologies and Expression Analysis (LTEA) Assay for CYP2C8 using HepaRG (AID 2283483). The gist of the method: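 Differentiated human HepaRG cells were exposed for 48 h in serum-free induction medium to eight half-log concentrations up to 100 uM in 0.5% DMSO, in duplicate. CYP2C8 mRNA was measured by TaqMan qRT-PCR, normalized to ACTB, GAPDH and POLR2A, and fitted bidirectionally against DMSO.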

Read-out in the next assay: CYP2E1 (gene 1571)
In words: LTEA_HepaRG_CYP2E1: Life Technologies and Expression Analysis (LTEA) Assay for CYP2E1 using HepaRG (AID 2283485). A digest of the protocol:
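HepaRG cells in serum-free induction medium exposed 48 h to test chemicals, 8 half-log concentrations up to 100 uM in 0.5% DMSO, duplicate. CYP2E1 mRNA by qRT-PCR, normalized to ACTB, GAPDH, POLR2A; bidirectional fit versus DMSO.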

Read-out in the next assay: CYP2C9 (gene 1559)
In words: LTEA_HepaRG_CYP2C9: Life Technologies and Expression Analysis (LTEA) Assay for CYP2C9 using HepaRG (AID 2283484). A digest of the protocol:
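Differentiated human HepaRG cells were exposed 48 h in serum-free induction medium to eight half-log concentrations up to 100 uM in 0.5% DMSO. CYP2C9 mRNA was measured by qRT-PCR, normalized to ACTB, GAPDH and POLR2A, and fitted bidirectionally against DMSO.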

Sequence of Apoptosis regulator Bcl-2 (Homo sapiens) (P10415 whole entry, looked up): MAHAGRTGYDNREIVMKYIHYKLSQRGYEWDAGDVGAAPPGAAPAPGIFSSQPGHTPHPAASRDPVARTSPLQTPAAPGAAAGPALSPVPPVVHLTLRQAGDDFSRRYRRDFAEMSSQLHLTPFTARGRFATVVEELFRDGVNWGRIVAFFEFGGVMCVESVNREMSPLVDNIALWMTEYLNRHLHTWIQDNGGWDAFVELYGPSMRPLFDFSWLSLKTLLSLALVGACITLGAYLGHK
Sequence of Cytochrome P450 2C19 (Homo sapiens) (P33261 whole entry, looked up): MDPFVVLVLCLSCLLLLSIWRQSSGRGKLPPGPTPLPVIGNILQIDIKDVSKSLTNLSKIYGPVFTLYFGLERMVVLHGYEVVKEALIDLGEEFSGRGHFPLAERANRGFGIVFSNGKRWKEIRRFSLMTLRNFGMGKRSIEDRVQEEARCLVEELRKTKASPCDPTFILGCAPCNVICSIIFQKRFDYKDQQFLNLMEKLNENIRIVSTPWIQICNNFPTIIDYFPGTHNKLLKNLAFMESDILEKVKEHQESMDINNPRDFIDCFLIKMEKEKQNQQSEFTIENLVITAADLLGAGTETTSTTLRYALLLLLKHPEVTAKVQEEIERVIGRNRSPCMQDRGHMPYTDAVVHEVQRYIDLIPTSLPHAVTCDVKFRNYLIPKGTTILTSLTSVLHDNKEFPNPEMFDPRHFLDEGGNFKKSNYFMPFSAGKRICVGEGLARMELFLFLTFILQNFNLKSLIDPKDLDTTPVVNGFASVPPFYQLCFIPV
Sequence of Caspase-3 (Homo sapiens) (P42574 whole entry, looked up): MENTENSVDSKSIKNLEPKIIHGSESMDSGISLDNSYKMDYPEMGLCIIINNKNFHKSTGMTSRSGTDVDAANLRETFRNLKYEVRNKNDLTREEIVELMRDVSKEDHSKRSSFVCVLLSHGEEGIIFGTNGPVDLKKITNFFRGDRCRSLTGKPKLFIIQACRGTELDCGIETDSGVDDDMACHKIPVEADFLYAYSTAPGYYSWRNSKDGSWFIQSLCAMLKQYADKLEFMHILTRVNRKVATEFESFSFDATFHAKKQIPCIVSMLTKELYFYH

On to `O=NN(c1ccccc1)c1ccccc1`, for which the call in assay [1], in assay [2], in assay [4], in [5], in assay [7] and in assay [9] was inactive. Also, the compound was classed as inactive (in the assay with Caspase-3 (Homo sapiens); in assay [11]; in assay [13]; with CYP2C8 (gene 1558); with CYP2E1 (gene 1571)). The AC50 in assay [3] was 82.7 µM (active); in assay [6], 11.8 µM (active); in the assay with BCL2L11 (gene 10018), 50 µM (active); in assay [8], 76.1 µM (active); in assay [10] it was 78.2 µM (active); in [12], 50 µM (active). The AC50 in assay [14] was 10.6 µM (active); in assay [15] it was 7.3 µM (active).

Consider `CCOC(=O)C(O)(c1ccc(Cl)cc1)c1ccc(Cl)cc1`, for which the result in assay [1], in [2], in assay [3], in [4], in assay [5] and in assay [6] was inactive. Further, the compound was classed as inactive (in assay [7]; with BCL2L11 (gene 10018); in assay [8]; in [9]; in assay [10]; in the assay with Caspase-3 (Homo sapiens)). The result in [11], in assay [13] and in [15] was inactive. Further, the AC50 was 66.5 µM (active) in assay [12], 69.1 µM (active) in assay [14], 21.6 µM (active) with CYP2C8 (gene 1558) and 30.4 µM (active) with CYP2E1 (gene 1571).

On to `C[C@]12CCC(=O)C=C1CC[C@@H]1[C@@H]2CC[C@@]2(C)[C@H]1CC[C@]2(C)O`, for which the AC50 is 45.8 µM (active) in assay [1]; 24.5 µM (active) in assay [3]; 63.6 µM (active) in assay [7]; 45.8 µM (active) in assay [8]; 10.9 µM (active) in assay [9]; 45.8 µM (active) in [10]. Also, the AC50 in assay [12] is 45.8 µM (active); in assay [14], 10.8 µM (active); in assay [15], 0.207 µM (active); with CYP2E1 (gene 1571), 79.5 µM (active). For the same compound, the compound was classed as inactive (in assay [2]; in [5]; in [6]; in the assay with BCL2L11 (gene 10018); with Caspase-3 (Homo sapiens); in [11]). For the same compound, the compound was classed as inactive (in assay [13]; with CYP2C8 (gene 1558); in the assay with CYP2C9 (gene 1559)).
